Screening results deposited in PubChem by National Center for Advancing Translational Sciences (NCATS).
In the library only some 12% were active in any assay of this set; here they are far more common.
SARS PLpro yeast: blocks SARS-CoV papain-like protease in a yeast assay | S. cerevisiae expressing SARS-CoV PLpro, growth rescue | Potency, µM (series often up to 32.9 µM), inactives show at the top dose activity, positive = growth rescue, most hits filed as activators | 330,000 tested, 0.19% active; calls by dose curve; also: 0% is about no effect; nearly all actives have a fitted effect of over 55% in size
Sm TGR block: blocks Schistosoma mansoni thioredoxin glutathione reductase; Q962Y6; purified TGR, DTNB reduction, TNB absorbance 405 nm; Potency, µM (titrated, usually from 114 µM), for the others: at the top dose activity change, negative = inhibition, actives largely listed as inhibitors; 360,000 tested, 3% active; AID 485364; also: % is scaled to controls: 0 for no effect and ±100 for the full control effect; nearly all actives have a fitted effect of over 60% in size
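TGR 20 nM + NADPH 100 uM (dispensed conc.), cpd preinc 15 min RT; start with NADPH (500 uM addition) then DTNB (15 mM addition). Kinetic TNB absorbance, 405 nm filter. Four-parameter Hill fit across titration.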
Pf growth 48h: P. falciparum growth inhibition at 48 hours (one generation) | P. falciparum luciferase growth in erythrocytes, 48 h | Potency, µM (series often up to 28.7 µM), for the others: at the highest dose activity change, negative = inhibition, most hits filed as inhibitors | 310,000 tested, 5.9% active; also: % is scaled to controls: 0 for no effect and ±100 for the full control effect
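Parasite viability was followed by luminescence of a genomically integrated firefly luciferase. Cultures held 0.1% parasitemia at 2% hematocrit (final), incubated under 5% CO2 at 37 C.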
Pf growth 96h: P. falciparum growth inhibition at 96 hour, primary screen for plastid delayed-death inhibitors. P. falciparum luciferase reporter growth, 96 h. Potency, µM (series often up to 28.7 µM), for inactives: at the highest dose activity change, negative = inhibition, hits mostly inhibitors. 320,000 tested, 6.9% active. AID 504834; also: % is scaled to controls: 0 for no effect and ±100 for the full control effect
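P. falciparum expressing integrated firefly luciferase, in erythrocytes at 2% hematocrit, 0.05% parasitemia, incubated with compounds 96 h at 37 C, 5% CO2. Growth inhibition read as loss of luminescence; two-generation exposure targets delayed-death apicoplast inhibitors.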
Numbers without * were called inactive; ? = inconclusive; / = not tested or not shown; [ ] = dose if it differs, or a comment. Unless noted, calls follow the shape of the dose curve; as a rule, active = well fitted curve in the direction sought with a large enough effect; inconclusive = small, poorly fitted or top-dose-only effect, or another doubt; inactive = no such curve, though single readings can be large; an effect the other way counts as inactive or inconclusive. Potency is read from the fitted curve at half-maximal effect.

SMILES | SARS PLpro yeast | Sm TGR block | Pf growth 48h | Pf growth 96h
O=C(COc1ccccc1Cl)Nc1nc(-c2ccc(F)cc2)ns1 | / | -2% | / | /
O=C(CCS(=O)(=O)c1ccc(Br)s1)NC1CCCC1 | 5% | 2% | / | -52%
COc1ccc(C(=O)NC(=S)NCc2ccco2)cc1 | 13% | 7.1µM* | 14% | 3%
Cc1ccc(C(=O)N2CCC(C(=O)c3c(C)cc(C)cc3C)CC2)cc1 | -2% | -7% | ? | ?
COc1cccc2cc(C(=O)N3CCC(C)CC3)c(=O)oc12 | ? | 0% | / | ?
COc1ccc(C2(C)NC(=O)NC2=O)cc1OC (stereo unspecified) | 6% | 4% | 10% | 35%
CC(C)(C)NS(=O)(=O)c1ccc(CCC(=O)NCc2ccco2)cc1 | 2% | 35µM* | -28% | 12µM*
CCOC(=O)c1c(NC(=O)CSc2ncccn2)sc2c1CC(C)(C)NC2(C)C | ? | -11% | 15µM* | 9.3µM*
CCOC(=O)N1CCN(C(=O)C2CCN(C(=O)c3ccc(C(C)(C)C)cc3)CC2)CC1 | 1% | -8% | 9.3µM* | -17%
Cc1cccc(-c2nc(Cn3c(SCc4cc(C)ccc4C)nc4ccncc43)c(C)o2)c1 | / | 79µM* | / | /
S=C(Nc1ccccc1)Nc1nc2ccccc2n1CCOc1ccccc1 | 28% | 18% | ? | 0%
CCOc1ccc(CCNC(=O)C2CCN(c3nn4c(=O)cc(C)nc4s3)CC2)cc1 | 1% | 2% | 10µM* | 59%
Cc1ccccc1OCC(=O)NN1C(=O)C2C3C=CC(O3)C2C1=O (stereo unspecified) | 0% | 20µM* | 10% | ?
O=c1c2ccccc2nc(SCc2ccccc2Cl)n1Cc1ccccc1 | 2% | 0% | ? | ?
COc1cccc(C(=O)Nc2ccc(NC(=O)C3CC=CCC3C(=O)O)cc2)c1 (stereo unspecified) | 4% | 5% | 150% | 12µM*
COc1ccc(C2CC(c3ccccc3)=NN2S(=O)(=O)c2ccc(C)cc2)c(OC)c1 (stereo unspecified) | -9% | 4% | ? | 12µM*
CCC(=O)N1CCc2cc(S(=O)(=O)CCC(=O)N(C)c3ccc(OC)cc3OC)ccc21 | 0% | -2% | ? | ?
COC(=O)N1C(=O)[C@](c2ccsc2)(C(C)C)N1C(=O)OC | -6% | 32µM* | 38% | 7%
Cc1cccc(OCC(=O)OCc2cc(=O)n3nc(-c4cccs4)sc3n2)c1 | / | -1% | / | /
Cc1cc(NC(=O)C2CCCCC2)n(-c2nc3ccccc3[nH]2)n1 | -5% | 0% | 9.3µM* | /
CC(C)c1ccc(NC(=O)Cn2c(=O)oc3ccccc32)cc1 | 1% | -16% | -25% | 218%
CC#C[C@]1(O)CC[C@H]2[C@@H]3CCC4=CC(=O)CCC4=C3[C@@H](c3ccc(N(C)C)cc3)C[C@@]21C | -7% | 0% | 13µM* | 6.7µM*
CCCCCC[N+](C)(C)CCSSCC[N+](C)(C)CCCCCC | -1% | -25% | -1% | -1%
COC(=O)C1=CN(C)C=C(C(=O)OC)C1c1ccsc1 | -2% | -15% | -17% | ?
Cc1ccc(CN(C(=O)COc2ccc(Cl)c(C)c2)C2CCS(=O)(=O)C2)o1 (stereo unspecified) | / | -32% | / | /
SMILES | SARS PLpro yeast | Sm TGR block | Pf growth 48h | Pf growth 96h
COc1cccc(CNC(=O)CCc2c(C)c3cc4c(C)c(C)oc4cc3oc2=O)c1 | / | -2% | / | /
O=C(Nn1cc(C(=O)Nc2ccccc2F)c2ccccc2c1=O)c1cnccn1 | 7% | 4% | 4.1µM* | ?
O=C(NC1CC(=O)N(c2ccc(Cl)cc2)C1)c1cc2ccccc2o1 (stereo unspecified) | / | 8% | / | /
CCOC(=O)N1CCN(Cc2nc3cc(NC(=O)c4ccc([N+](=O)[O-])cc4)ccc3n2C(C)C)CC1 | / | -7% | / | /
CCOC(=O)c1ccc(N2C(=O)CC(SCC(N)C(=O)OCC)C2=O)cc1 (stereo unspecified) | -16% | 14µM* | 10µM* | 90%
CN=c1scc(-c2ccccc2F)n1/N=C/c1ccc[nH]1 | -8% | -14% | 41% | 28%
CN(C(=O)CSc1nncn2c1cc1occc12)c1ccccc1 | / | -11% | / | /
O=C(NCC1CCCO1)c1ccc2c(c1)N(Cc1ccccc1)CCS2 (stereo unspecified) | 0% | 5% | ? | ?
CCOC(=O)c1c(NC(=S)Nc2ccccc2)sc2c1CCN(CCc1ccccc1)C2 | 2% | -22% | 13µM* | 2.3µM*
CCOc1ccccc1CN(Cc1ccco1)S(=O)(=O)c1ccc(-n2cnnn2)c(OC)c1 | -5% | 2% | 10µM* | /
O=C1C2C3C=CC(CO)(O3)C2C(=O)N1c1ccccc1-c1ccccc1 (stereo unspecified) | -20% | 0.32µM* | ? | 5.9µM*
COc1ccc(S(=O)(=O)N2CCN(C3CCN(Cc4ccccc4)CC3)CC2)cc1 | -1% | 50µM* | ? | ?
Cc1cccc(Nc2c([N+](=O)[O-])c(=O)n(C)c3ccccc23)c1 | 6% | -20% | 15µM* | 10µM*
COC(=O)c1ccc(COC(=O)CNS(=O)(=O)c2ccc(C)cc2)cc1 | -8% | -15% | 99% | 0%
O=C(N/N=C/c1cc([N+](=O)[O-])ccc1O)c1cccc2ccccc12 | ? | 17% | 13µM* | 27%
C=C(C)CNC(=S)NNC(=O)CCn1c2ccccc2c2ccccc21 | 16% | 8% | -22% | ?
Clc1ccc(C2[C@H]3CN(Cc4cccnc4)[C@H](c4ccccc4)C34CC2(c2ccccc2)C4)cn1 (stereo partly specified) | -13% | -24% | 10µM* | 8.3µM*
Cc1cc(C)nc(/N=C(\N)Nc2ccc(S(=O)(=O)Nc3nccc(C)n3)cc2)n1 | 0% | -3% | 44% | 4.1µM*
Cc1[nH]c2ccccc2c1C(=O)CN1C(=O)NC2(CC(C)CC(C)(C)C2)C1=O (stereo unspecified) | 7% | -4% | ? | 10µM*
COc1ccc(/C=C(\NC(=O)c2ccccc2)C(=O)NCc2ccco2)cc1OC | 0% | 5% | ? | 18%
CCCNC(=O)c1cc(Cl)c(NC(=O)C2=CSCCO2)cc1OC | -3% | -5% | 11% | 3%
Cc1ccccc1C(=O)Nc1sc2c(c1C(=O)N1CCC(C)CC1)CCC(C)C2 (stereo unspecified) | / | 0% | / | /
O=c1c(C(c2ccc(Cl)cc2)c2c(O)nc3n(c2=O)CCS3)c(O)nc2n1CCS2 | 3% | -1% | 26% | -10%
Cc1cccc(CNC(=O)CCn2c(=O)c3cccn3c3ccc(F)cc32)c1 | / | 10% | / | /
Cc1ccc(C(=O)C(C)OC(=O)Cn2cnc3c2c(=O)n(C)c(=O)n3C)cc1 (stereo unspecified) | -1% | -2% | ? | 12%
C/C(=N\NC(=O)c1ccc(C(=O)N/N=C(\C)c2ccco2)o1)c1ccco1 | 4% | 12% | ? | 2.6µM*
COc1cccc(CNC(=O)C(C)n2ccc3cc(S(=O)(=O)N4CCCCCC4)ccc32)c1 (stereo unspecified) | 2% | 4% | 7.4µM* | ?
Cc1ccc(S(=O)(=O)N2[C@@H](c3ccc(Br)cc3)C(C(=O)O)=CC[C@H]2c2cccs2)cc1 | -2% | / | / | /
